PubChem BioAssay (NCATS)
Records with an inconclusive call do not appear. Activity calls are given as the source filed them. The call rests on the fitted dose curve; in most records, active means well fitted cell-killing curve with a large enough effect; inconclusive means small, poorly fitted or top-dose-only effect, or effect the other way; inactive means flat fitted curve, though single readings scatter.

How the values were obtained:
Assay in all cases: Primary qHTS to identify gynecologic anti-cancer compounds using libraries of approved drugs and bioactive compounds (AID 1345084); further: nearly all actives have a fitted effect of over 55% in size
C33A = conditions: Gynecologic cancer cell panel viability, ATPlite luminescence, 48 h; series mostly up to 57.5 µM
In short: (§1)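 Cell viability after 48 h drug treatment, ATPlite luminescence readout; five doses.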

CAOV3 = conditions: Gynecologic cancer cell panel viability, ATPlite luminescence, 48 h; series mostly up to 57.5 µM
In short: as §1

CASKI = conditions: Gynecologic cancer cell panel viability, ATPlite luminescence, 48 h; series mostly up to 57.5 µM
In short: as §1

Es-2 = conditions: Gynecologic cancer cell panel viability, ATPlite luminescence, 48 h; series mostly up to 57.5 µM
In short: as §1

HeLa = conditions: Gynecologic cancer cell panel viability, ATPlite luminescence, 48 h; series mostly up to 57.5 µM
In short: as §1

Hek293T = conditions: Gynecologic cancer cell panel viability, ATPlite luminescence, 48 h, control line for the selectivity index; series mostly up to 57.5 µM
In short: as §1

JEG-3 = conditions: Gynecologic cancer cell panel viability, ATPlite luminescence, 48 h; series mostly up to 57.5 µM
In short: as §1

OV90 = conditions: Gynecologic cancer cell panel viability, ATPlite luminescence, 48 h; series mostly up to 57.5 µM
In short: as §1

PA-1 = conditions: Gynecologic cancer cell panel viability, ATPlite luminescence, 48 h; series mostly up to 57.5 µM
In short: as §1

Tov-21-G = conditions: Gynecologic cancer cell panel viability, ATPlite luminescence, 48 h; series mostly up to 57.5 µM
In short: as §1

Tov112D = conditions: Gynecologic cancer cell panel viability, ATPlite luminescence, 48 h; series mostly up to 57.5 µM
In short: as §1

SKOV3 = conditions: Gynecologic cancer cell panel viability, ATPlite luminescence, 48 h; series mostly up to 57.5 µM
In short: as §1

Measured: Potency

O=C(c1ccc(F)cc1)N1CCCC(c2nc(-c3ccc(F)cc3)no2)C1 (stereo not drawn)
inactive: C33A | CAOV3 | CASKI | Es-2 | HeLa | Hek293T | JEG-3 | OV90 | PA-1 | Tov-21-G | Tov112D

CC(C)(C)[C@H](NC(=O)c1ccc(N)c(Cl)c1)C(=O)N1CCC[C@H]1C(=O)N[C@H](C#N)CC(=O)O
inactive: C33A | CAOV3 | CASKI | Es-2 | HeLa | Hek293T | JEG-3 | OV90 | PA-1 | Tov-21-G | Tov112D

COc1ccc(NC(=O)c2ccc(-c3ccc(C(=N)N)cc3C)cc2)cc1N1CCN(C)CC1
inactive: C33A | CAOV3 | CASKI | Es-2 | HeLa | Hek293T | JEG-3 | OV90 | PA-1 | Tov-21-G | Tov112D

NS(=O)(=O)Nc1ncnc(OCCOc2ncc(Br)cn2)c1-c1ccc(Br)cc1
inactive: C33A | CAOV3 | CASKI | Es-2 | HeLa | Hek293T | JEG-3 | OV90 | PA-1 | Tov-21-G | Tov112D

N#Cc1cc(C2=Nc3ccc(Br)cc3NC(=O)C2)ccn1
inactive: C33A | CAOV3 | CASKI | Es-2 | HeLa | Hek293T | JEG-3 | OV90 | PA-1 | Tov-21-G | Tov112D

NC(=O)c1nc(Nc2ccccc2)sc1NC(=O)C1CCCCC1
inactive: C33A | CAOV3 | CASKI | Es-2 | HeLa | Hek293T | JEG-3 | OV90 | PA-1 | Tov-21-G | Tov112D

CCn1c(N)c(C(=O)NC)c(=O)c2ccc(C#CC(C)(O)COC)nc21 (stereo not drawn)
inactive: C33A | CAOV3 | CASKI | Es-2 | HeLa | Hek293T | JEG-3 | OV90 | PA-1 | Tov-21-G | Tov112D

COc1cc2nc(C3CC3)nc(N3CCN(c4ccccc4OC)CC3)c2cc1OC
inactive: C33A | CAOV3 | CASKI | Es-2 | HeLa | Hek293T | JEG-3 | OV90 | PA-1 | Tov-21-G | Tov112D

C[C@@H]1O[C@@H](O[C@H]2[C@@H]3C=CO[C@@H](O[C@@H]4O[C@H](CO)[C@@H](O)[C@H](O)[C@H]4O)[C@@H]3[C@@]3(CO)O[C@@H]23)[C@H](O)[C@H](OC(=O)/C=C/c2ccccc2)[C@H]1O
inactive: C33A | CAOV3 | CASKI | Es-2 | HeLa | Hek293T | JEG-3 | OV90 | Tov-21-G | Tov112D

CC(=O)C=C=C1C(C)(C)CC(O)CC1(C)O[C@@H]1O[C@H](CO[C@H]2OC[C@](O)(CO)[C@H]2O)[C@@H](O)[C@H](O)[C@H]1O (stereo partly drawn)
inactive: C33A | CAOV3 | CASKI | Es-2 | HeLa | Hek293T | JEG-3 | OV90 | PA-1 | Tov-21-G | Tov112D

O=C(Nc1ccccc1)N1CCN(c2nc(-c3ccccc3)ns2)CC1
inactive: C33A | CAOV3 | CASKI | Es-2 | HeLa | Hek293T | JEG-3 | OV90 | Tov-21-G | Tov112D

O=C(NCc1cccs1)c1cc2nc(-c3ccco3)cc(C(F)(F)Cl)n2n1
inactive: C33A | CAOV3 | CASKI | Es-2 | HeLa | Hek293T | JEG-3 | OV90 | SKOV3 | Tov-21-G | Tov112D

COc1cc(OC)c2c(=O)[nH]c(-c3cc(C)c(OCCO)c(C)c3)nc2c1
inactive: C33A | CAOV3 | CASKI | Es-2 | HeLa | Hek293T | JEG-3 | OV90 | Tov-21-G | Tov112D

CNC(=O)c1cc(Oc2ccc(NC(=O)c3cccc(C(F)(F)F)c3)cc2)ccn1
inactive: C33A | CAOV3 | CASKI | Es-2 | HeLa | Hek293T | JEG-3 | OV90 | Tov-21-G | Tov112D

CCCOc1ccc(S(=O)(=O)N2CCN(CCO)CC2)cc1-c1nc2c(CCC)cn(CC)c2c(=O)[nH]1
inactive: C33A | CAOV3 | CASKI | Es-2 | HeLa | Hek293T | JEG-3 | OV90 | SKOV3 | Tov-21-G | Tov112D

C/C=C(/C)C(=O)O[C@@H]1C[C@@H](OC(=O)CC(C)C)C2(C)C3C(=O)C=C(C)C2C3C1(C)C (stereo partly drawn)
inactive: C33A | CAOV3 | CASKI | Es-2 | HeLa | Hek293T | JEG-3 | OV90 | SKOV3 | Tov-21-G | Tov112D

Cc1cc(N2CCOCC2)ccc1Nc1nc(NC2CCCCC2)c2[nH]cnc2n1
inactive: C33A | CAOV3 | CASKI | Es-2 | HeLa | Hek293T | JEG-3 | OV90 | Tov-21-G | Tov112D

COc1ccc(S(=O)(=O)n2cnc3cc(C)c(C)cc32)cc1
inactive: C33A | CAOV3 | CASKI | Es-2 | HeLa | Hek293T | JEG-3 | OV90 | SKOV3 | Tov-21-G | Tov112D
